# Compound activity: PubChem, several laboratories
# HSF1 inh: HSF1 inhibitors in luciferase reporter cells, primary screen, cell-based, NIH3T3, luminescence | NIH3T3-HGL HSE-luciferase, MG132-induced, luminescence 8 h; stronger effect = lower value | activity change, negative = inhibition, % at 7.5 µM (by protocol) | 300,000 compounds, 0.77% hits;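 active = more than half of replicate wells show activity change below -50%, luminescence cut by over half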;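 note: luciferase reports HSF-1 transcriptional activity via heat shock element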
# HSF-1 act: HSF-1 activators, primary screen, NIH3T3-HGL cells, MG132 stress, luminescence, single point. NIH3T3-HGL HSF-1 luciferase reporter, 8 h; 100% = twice DMSO control signal. activation, % at 9 µM. 300,000 compounds, 1.7% hits. AID 504408, 2011;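 active = mean replicate activation of at least 50% with a set share of replicates each reaching 50%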
# HSP90 refold inh: HSP90 inhibitors, primary screen, cell lysate, luminescence | Heat shock protein HSP 90 (rabbit reticulocyte lysate; luciferase refolding) | Rabbit reticulocyte lysate, luciferase refolding luminescence, 3 h | inhibition, % at 5.6 µM | 290,000 compounds, 0.91% hits | AID 1789, 2009;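 active = inhibition above the screen-wide mean plus 3 SD, computed separately per campaign, cut at about 16% in these data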;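 note: inhibitors lower the luminescence because luciferase stays unfolded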
# AHR act: AHR activators, primary screen, cell-based, luminescence, luciferase reporter, human; Aryl hydrocarbon receptor (Homo sapiens), P35869; activation, % at 5 µM; AHR-responsive luciferase reporter cells; 320,000 compounds, 2.5% hits; AID 2796, 2010; in the data active = activation above about 47%
# FXN GAA850 act: FXN promoter activators, primary screen, cell-based, luciferase luminescence, HEK293 lucGAA850. HEK293 lucGAA850 FXN promoter luciferase reporter, 24 h; percent of 10 µM SAHA response. activation, % at 6 µM. 360,000 compounds, 0.56% hits. AID 540364, 2011;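 active = activation above the average of all compounds screened plus 3 SD, cutoff fixed separately per campaign, cut at about 7.5% in these data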
# NR0B1 inh: DAX1 (NR0B1) inhibitors, primary screen, cell-based, HEK293, Gal4-DAX1, luciferase luminescence; 340,000 compounds, 0.99% hits; inhibition, % at 6.75 µM; Nuclear receptor subfamily 0 group B member 1 (Homo sapiens), P51843; HEK293 Gal4-DAX1 luciferase reporter;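 active = inhibition above the mean over all tested compounds plus 3 SD, cut at about 4.2% in these data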;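 note: inhibition shows as a rise in luminescence from relieved DAX1 repression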
# A number is an active result; . = inactive; / = no result given. Sampled rows, rich in hits. Any-hit rate of the full collection: about 5.9%.
SMILES,HSF1 inh,HSF-1 act,HSP90 refold inh,AHR act,FXN GAA850 act,NR0B1 inh
CCC(c1nnnn1Cc1ccco1)N(Cc1cc2cc(C)cc(C)c2[nH]c1=O)CC1CCCO1 (stereo unspecified),.,64,.,.,.,.
CCOc1ccccc1OCCC(=O)OCC(=O)Nc1c(C)cc(C)cc1C,.,.,/,.,.,.
CC(=O)Nc1ccc(-c2nnn(CC(=O)Nc3ccc4c(c3)OCO4)n2)cc1Cl,-59.2,.,.,.,.,.
O=C(NCCc1ccccc1)C(c1cccs1)N(C(=O)CCl)c1ccc(Cl)cc1 (stereo unspecified),-95,.,.,.,.,.
O=C(NCCc1cccs1)c1ccc(CS(=O)Cc2cccc(Cl)c2)o1 (stereo unspecified),/,/,/,/,.,.
CC1(C)CC2CC(C)(CN2C(=O)COC(=O)c2cccnc2Cl)C1 (stereo unspecified),/,/,/,.,.,.
Cc1ccsc1/C=N/N=C1\C(=O)Nc2ccccc21,.,.,.,69.8,.,.
Cc1c(C(=O)OCc2nc3ccsc3c(=O)[nH]2)oc2ccccc12,/,/,/,.,.,.
NS(=O)(=O)c1ccc(Oc2ccc(S(N)(=O)=O)cc2)cc1,.,.,.,.,.,.
Cc1nc2ccc(NC(=O)c3cccs3)cc2s1,.,.,.,.,.,.
CCN(Cc1ccccc1)C(=O)C1CCN(Cc2sccc2C)CC1,-56,.,.,.,.,.
CC(=O)Nc1cc[n+](C(C)C(=O)c2ccccc2)cc1 (stereo unspecified),-68,.,.,.,.,.
COC(=O)c1sccc1NC(=O)Nc1ccc(Cl)c(Cl)c1,.,66,.,.,.,.
Cc1ccsc1C1Nc2ccccc2-c2nc3ccccc3n21 (stereo unspecified),.,.,.,82,.,.
COc1ccc(-n2nc(C(=O)NCC(=O)N(C)Cc3ccccc3)c3ccccc3c2=O)c(OC)c1,.,.,.,.,.,.
COC(=O)CSCc1nc2ccccc2[nH]c1=O,.,.,.,64,.,.
COc1ccc(NC(=O)c2cc3cc(OC)ccc3oc2=N)cc1,-53,.,.,.,.,.
O=C(Nc1cccc(C(F)(F)F)c1)c1cccnc1NCCO,.,.,.,52,.,.
O=C(O)CSc1nnc(-c2ccccc2)c(-c2ccccc2)n1,.,.,.,.,.,.
Cc1ccc(S(=O)(=O)N(C)CC(=O)NCC(=O)Nc2ccc(F)c(F)c2F)cc1,/,/,/,.,.,4.7
COc1cc(/C=N/Nc2ccc(C(=O)O)cc2)cc(OC)c1OC,.,.,.,.,.,4.3
S=C(NN=Cc1ccc2c(c1)OCO2)NN=Cc1ccc2c(c1)OCO2,/,/,/,/,.,.
CCCCN(C=O)c1c(CC)nc2ccc(C(=O)N3CCN(C(=O)c4ccco4)CC3)cn12,/,/,/,/,.,/
Fc1cccc(Nc2ncnc3c2cnn3-c2ccccc2)c1,.,53,/,.,.,.
COc1ccc(-c2cc(-c3ccccc3)c(C#N)c(S(C)(=O)=O)n2)cc1,.,70.6,.,.,.,.
SMILES,HSF1 inh,HSF-1 act,HSP90 refold inh,AHR act,FXN GAA850 act,NR0B1 inh
COc1ccc(NC(=O)c2oc3ccccc3c2C)cn1,.,.,.,51,.,.
CC(=O)N1CCC(=NNC(=O)c2cc3ccccc3cc2O)CC1,.,.,.,.,.,.
CNC(=O)/C(C#N)=C/c1c(N2CCN(c3ccccc3)CC2)nc2c(C)cccn2c1=O,.,.,.,49,.,.
Cc1ccc(-c2nnc(-c3ccc4c(c3)OCO4)o2)cc1,.,.,.,79,.,.
O=C(C1=C(c2ccccc2)C(=O)c2ccccc2C1=O)c1ccccc1,.,82,74,/,.,.
CC(C)c1nc(SCC(=O)Nc2ccc([N+](=O)[O-])cc2Br)n[nH]1,.,.,.,.,.,.
Cc1noc(C(=O)Nc2ccc(F)cc2F)c1Cl,.,.,.,/,.,4.2
COc1ccc(N(C=O)C(=S)SC)cc1,.,.,.,.,.,.
